# Test results taken from the supplement of paper PMC10849652.
# About 7,900 targets were measured; listed, in parts, are those with a hit and a random draw of the rest. About 0.6% of all pairs of compound and target were hits. A number with no mark means an inactive call.
# Experiments:
# Experiment in all cases: log2 fold change, soluble protein after heating vs DMSO (PISA); higher = thermal stabilisation; K562 cells, 10 uM, 30 min; active = over 0.2 and 3.5 SD of the protein, either way, in both replicates (recomputed)
# [1] = compound: CC[C@@H]1C(=O)N(C)c2cnc(Nc3ccc(C(=O)NC4CCN(C)CC4)cc3OC)nc2N1C1CCCC1
# Summary of the method: (§1)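 Values are thermal stability changes relative to control samples and are taken from duplicates. They are stated as log2 fold changes. Before quantification by TMTpro 16plex LC-MS/MS with equalised channel sums, K562 cells at 2×10^6 cells/mL were treated with 10 μM compound for 30 min, heated in aliquots for 3 min across 48°C-58°C, pooled, extracted in PBS with 0.5% NP-40 at 4°C, and centrifuged at 21,000xg for 90 min to give the soluble supernatant.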
# volasertib = compound: CC[C@@H]1C(=O)N(C)c2cnc(Nc3ccc(C(=O)N[C@H]4CC[C@H](N5CCN(CC6CC6)CC5)CC4)cc3OC)nc2N1C(C)C [volasertib]
# Summary of the method: as §1
# [2] = compound: CC[C@H](C)N1C=C(C2=C(C=C(C=C21)C3=CN=C(C=C3)N4CCNCC4)C(=O)NCC5=C(C=C(NC5=O)C)C)C
# Summary of the method: as §1
# epoxomicin = compound: CC[C@H](C)[C@@H](C(=O)N[C@@H]([C@@H](C)O)C(=O)N[C@@H](CC(C)C)C(=O)[C@]1(CO1)C)NC(=O)[C@H]([C@@H](C)CC)N(C)C(=O)C [epoxomicin]
# Summary of the method: as §1
# [3] = compound: CCn1c(C(=O)N(C2CC2)C2CC2)cc2c3c(ncn3C)c(Nc3cc(C)n(C)n3)nc21
# Summary of the method: as §1
# [4] = compound: CCn1cc(-c2ccnc3[nH]c(-c4cccc(CN(C)C)c4)cc23)c(-c2ccc(NC(=O)N(C)C)cc2)n1
# Summary of the method: as §1
# [5] = compound: CN(C)CC(=O)Nc1ccc2[nH]c(=O)c3ccccc3c2c1
# Summary of the method: as §1
# rosiglitazone = compound: CN(CCOC1=CC=C(C=C1)C[C@H]2C(=O)NC(=O)S2)C3=CC=CC=N3 (racemic) [rosiglitazone]
# Summary of the method: as §1
# [6] = compound: CN1C2=C(C3=C1C(=O)N(N=C3)CC4=CC(=CC=C4)N)SC(=C2)S(=O)C
# Summary of the method: as §1
# [7] = compound: CN1CCC(CNc2ccc3ncc(-c4cccc(OC(F)(F)F)c4)n3n2)CC1
# Summary of the method: as §1
# saracatinib = compound: CN1CCN(CCOc2cc(OC3CCOCC3)c3c(Nc4c(Cl)ccc5c4OCO5)ncnc3c2)CC1 [saracatinib]
# Summary of the method: as §1
# sotrastaurin = compound: CN1CCN(c2nc(C3=C(c4c[nH]c5ccccc45)C(=O)NC3=O)c3ccccc3n2)CC1 [sotrastaurin]
# Summary of the method: as §1
# alvocidib = compound: CN1CC[C@H](c2c(O)cc(O)c3c(=O)cc(-c4ccccc4Cl)oc23)[C@H](O)C1 [alvocidib]
# Summary of the method: as §1
# Tubastatin A = compound: CN1CCc2c(c3ccccc3n2Cc2ccc(C(=O)NO)cc2)C1 [Tubastatin A]
# Summary of the method: as §1
# [8] = compound: CNC(=O)C1=CC=CC=C1NC2=NC(=NC=C2Cl)NC3=C(C=C(C=C3)N4CCOCC4)OC
# Summary of the method: as §1
# defactinib = compound: CNC(=O)c1ccc(Nc2ncc(C(F)(F)F)c(NCc3nccnc3N(C)S(C)(=O)=O)n2)cc1 [defactinib]
# Summary of the method: as §1
# rucaparib = compound: CNCc1ccc(-c2[nH]c3cc(F)cc4c3c2CCNC4=O)cc1 [rucaparib]
# Summary of the method: as §1
# [9] = compound: CNc1nc(-c2ccc3c(N)n[nH]c3c2)cc(N2C[C@@H](C(=O)NC3CCCCC3)CC[C@H]2C)n1
# Summary of the method: as §1
# encorafenib = compound: COC(=O)N[C@@H](C)CNc1nccc(-c2cn(C(C)C)nc2-c2cc(Cl)cc(NS(C)(=O)=O)c2F)n1 [encorafenib]
# Summary of the method: as §1
# [10] = compound: COC(=O)[C@H](CCSC)NC(=O)C1=C(C=C(C=C1)NC[C@H](CS)N)C2=CC=CC=C2
# Summary of the method: as §1
# Chain of UniProt P31749 (P31749 whole entry, looked up): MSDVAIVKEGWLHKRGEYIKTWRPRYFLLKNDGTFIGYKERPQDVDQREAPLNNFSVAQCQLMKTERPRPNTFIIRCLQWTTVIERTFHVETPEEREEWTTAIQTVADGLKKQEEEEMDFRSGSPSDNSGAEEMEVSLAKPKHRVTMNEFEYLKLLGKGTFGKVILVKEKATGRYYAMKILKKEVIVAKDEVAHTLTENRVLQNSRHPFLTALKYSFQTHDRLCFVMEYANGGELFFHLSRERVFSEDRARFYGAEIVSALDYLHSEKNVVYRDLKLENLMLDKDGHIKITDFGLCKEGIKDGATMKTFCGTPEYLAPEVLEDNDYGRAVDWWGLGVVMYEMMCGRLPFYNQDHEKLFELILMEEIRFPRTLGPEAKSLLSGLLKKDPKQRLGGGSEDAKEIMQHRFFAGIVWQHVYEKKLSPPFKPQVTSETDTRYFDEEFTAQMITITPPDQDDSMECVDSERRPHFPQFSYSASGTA
# Chain of UniProt Q9UJX6 (Q9UJX6 whole entry, looked up): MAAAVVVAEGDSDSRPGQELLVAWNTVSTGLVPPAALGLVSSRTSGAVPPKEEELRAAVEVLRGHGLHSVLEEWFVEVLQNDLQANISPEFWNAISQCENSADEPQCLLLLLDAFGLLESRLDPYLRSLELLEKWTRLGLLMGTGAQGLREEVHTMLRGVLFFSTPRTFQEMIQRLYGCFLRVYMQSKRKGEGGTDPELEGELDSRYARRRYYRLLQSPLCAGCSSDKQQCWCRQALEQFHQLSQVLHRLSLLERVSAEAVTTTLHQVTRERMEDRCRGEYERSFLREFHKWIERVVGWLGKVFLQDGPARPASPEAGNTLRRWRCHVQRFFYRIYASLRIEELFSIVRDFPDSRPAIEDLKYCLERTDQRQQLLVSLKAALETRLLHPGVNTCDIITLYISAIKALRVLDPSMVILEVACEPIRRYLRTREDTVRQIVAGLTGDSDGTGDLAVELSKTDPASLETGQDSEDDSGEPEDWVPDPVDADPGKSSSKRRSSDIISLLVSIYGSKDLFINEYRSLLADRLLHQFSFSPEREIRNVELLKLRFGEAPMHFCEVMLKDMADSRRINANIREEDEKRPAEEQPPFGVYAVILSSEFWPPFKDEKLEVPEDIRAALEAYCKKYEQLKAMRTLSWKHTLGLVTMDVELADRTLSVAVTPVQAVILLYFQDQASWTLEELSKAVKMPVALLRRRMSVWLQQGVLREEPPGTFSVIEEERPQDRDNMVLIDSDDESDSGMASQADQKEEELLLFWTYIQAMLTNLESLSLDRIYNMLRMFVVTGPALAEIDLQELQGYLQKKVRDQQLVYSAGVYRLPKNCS
# Chain of UniProt Q7Z569 (Q7Z569 whole entry, looked up): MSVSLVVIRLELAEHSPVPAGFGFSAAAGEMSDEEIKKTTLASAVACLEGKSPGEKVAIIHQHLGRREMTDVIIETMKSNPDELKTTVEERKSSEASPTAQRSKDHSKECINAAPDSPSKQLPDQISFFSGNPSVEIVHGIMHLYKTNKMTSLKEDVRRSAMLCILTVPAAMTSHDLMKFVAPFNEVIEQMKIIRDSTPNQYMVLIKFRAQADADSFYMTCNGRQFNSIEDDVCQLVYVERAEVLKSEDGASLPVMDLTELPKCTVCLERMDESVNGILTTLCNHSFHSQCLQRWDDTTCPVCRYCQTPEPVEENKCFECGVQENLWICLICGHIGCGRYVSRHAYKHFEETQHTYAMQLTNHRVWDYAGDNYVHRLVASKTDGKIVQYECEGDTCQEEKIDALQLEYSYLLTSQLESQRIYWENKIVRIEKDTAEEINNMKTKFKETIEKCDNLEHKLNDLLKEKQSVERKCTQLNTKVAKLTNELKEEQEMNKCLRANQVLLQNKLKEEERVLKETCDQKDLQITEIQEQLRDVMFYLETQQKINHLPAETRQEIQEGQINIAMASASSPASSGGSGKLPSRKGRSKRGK
# Chain of UniProt Q8IUR7 (Q8IUR7 whole entry, looked up): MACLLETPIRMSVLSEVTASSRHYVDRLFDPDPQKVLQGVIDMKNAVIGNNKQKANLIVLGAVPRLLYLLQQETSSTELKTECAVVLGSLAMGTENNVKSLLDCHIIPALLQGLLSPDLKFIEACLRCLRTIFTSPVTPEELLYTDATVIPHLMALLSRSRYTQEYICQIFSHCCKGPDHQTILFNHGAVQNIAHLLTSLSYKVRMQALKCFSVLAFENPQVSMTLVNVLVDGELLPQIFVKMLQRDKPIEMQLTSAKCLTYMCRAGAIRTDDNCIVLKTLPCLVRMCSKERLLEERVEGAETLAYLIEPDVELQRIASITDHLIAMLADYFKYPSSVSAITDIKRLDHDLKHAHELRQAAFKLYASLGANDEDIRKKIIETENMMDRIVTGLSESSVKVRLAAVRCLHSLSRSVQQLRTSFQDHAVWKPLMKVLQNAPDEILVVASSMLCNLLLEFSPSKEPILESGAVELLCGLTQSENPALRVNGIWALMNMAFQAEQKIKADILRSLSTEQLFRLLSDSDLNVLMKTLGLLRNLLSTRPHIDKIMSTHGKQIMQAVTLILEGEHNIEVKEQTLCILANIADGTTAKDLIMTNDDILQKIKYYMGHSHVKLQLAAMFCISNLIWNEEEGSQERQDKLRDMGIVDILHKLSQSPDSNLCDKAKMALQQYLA
# Chain of UniProt Q9BTE6 (Q9BTE6 whole entry, looked up): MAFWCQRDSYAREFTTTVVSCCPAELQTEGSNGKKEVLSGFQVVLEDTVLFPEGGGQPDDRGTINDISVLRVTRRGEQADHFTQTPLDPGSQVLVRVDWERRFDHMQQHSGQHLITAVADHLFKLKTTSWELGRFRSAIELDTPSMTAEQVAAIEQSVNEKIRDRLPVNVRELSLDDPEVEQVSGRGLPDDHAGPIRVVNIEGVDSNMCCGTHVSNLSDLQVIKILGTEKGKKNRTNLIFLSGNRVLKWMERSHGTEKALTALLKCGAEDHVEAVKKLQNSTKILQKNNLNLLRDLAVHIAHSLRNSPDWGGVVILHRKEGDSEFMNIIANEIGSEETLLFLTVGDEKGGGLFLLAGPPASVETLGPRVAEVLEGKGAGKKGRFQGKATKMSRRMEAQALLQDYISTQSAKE
# Chain of UniProt Q92934 (Q92934 whole entry, looked up): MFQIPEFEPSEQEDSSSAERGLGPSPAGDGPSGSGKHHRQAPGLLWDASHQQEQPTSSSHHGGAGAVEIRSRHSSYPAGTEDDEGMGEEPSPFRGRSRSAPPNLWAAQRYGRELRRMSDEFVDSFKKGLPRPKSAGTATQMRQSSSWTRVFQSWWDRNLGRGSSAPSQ
# Chain of UniProt Q96BI3 (Q96BI3 whole entry, looked up): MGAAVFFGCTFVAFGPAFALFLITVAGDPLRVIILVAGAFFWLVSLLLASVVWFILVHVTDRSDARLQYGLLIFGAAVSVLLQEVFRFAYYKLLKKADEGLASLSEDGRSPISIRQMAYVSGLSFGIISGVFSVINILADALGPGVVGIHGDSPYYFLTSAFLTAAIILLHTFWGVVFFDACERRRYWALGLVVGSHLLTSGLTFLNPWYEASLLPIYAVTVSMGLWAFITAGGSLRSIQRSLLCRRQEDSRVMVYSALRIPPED
# Chain of UniProt Q96P47 (Q96P47 whole entry, looked up): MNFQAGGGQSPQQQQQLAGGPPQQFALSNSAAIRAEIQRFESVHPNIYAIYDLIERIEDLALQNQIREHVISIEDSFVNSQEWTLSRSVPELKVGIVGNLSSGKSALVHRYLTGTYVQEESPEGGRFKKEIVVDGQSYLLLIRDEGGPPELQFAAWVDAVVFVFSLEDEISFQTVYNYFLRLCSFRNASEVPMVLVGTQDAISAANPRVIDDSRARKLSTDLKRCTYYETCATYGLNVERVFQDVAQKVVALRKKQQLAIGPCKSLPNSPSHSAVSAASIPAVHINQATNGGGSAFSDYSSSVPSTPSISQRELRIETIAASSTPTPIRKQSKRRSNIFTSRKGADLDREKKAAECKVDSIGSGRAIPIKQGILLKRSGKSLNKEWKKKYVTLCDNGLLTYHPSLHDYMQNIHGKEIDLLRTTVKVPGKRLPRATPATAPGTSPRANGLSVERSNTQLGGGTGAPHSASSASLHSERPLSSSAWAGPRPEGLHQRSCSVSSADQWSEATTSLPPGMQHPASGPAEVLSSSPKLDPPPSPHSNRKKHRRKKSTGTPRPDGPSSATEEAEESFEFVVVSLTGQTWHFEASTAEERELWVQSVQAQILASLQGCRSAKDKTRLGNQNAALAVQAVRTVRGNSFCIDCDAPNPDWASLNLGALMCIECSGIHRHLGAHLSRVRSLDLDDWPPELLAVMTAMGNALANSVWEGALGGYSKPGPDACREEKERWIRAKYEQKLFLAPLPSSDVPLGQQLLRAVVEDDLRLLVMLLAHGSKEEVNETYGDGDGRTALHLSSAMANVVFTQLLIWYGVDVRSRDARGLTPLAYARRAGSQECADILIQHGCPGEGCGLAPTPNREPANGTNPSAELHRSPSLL
# Chain of UniProt Q13795 (Q13795 whole entry, looked up): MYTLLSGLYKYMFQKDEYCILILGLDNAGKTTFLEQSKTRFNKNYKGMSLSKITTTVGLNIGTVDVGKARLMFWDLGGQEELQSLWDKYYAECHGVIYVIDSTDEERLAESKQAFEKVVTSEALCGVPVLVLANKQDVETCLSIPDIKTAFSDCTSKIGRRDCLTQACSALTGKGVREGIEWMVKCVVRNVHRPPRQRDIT
# Chain of UniProt Q8N6D5 (Q8N6D5 whole entry, looked up): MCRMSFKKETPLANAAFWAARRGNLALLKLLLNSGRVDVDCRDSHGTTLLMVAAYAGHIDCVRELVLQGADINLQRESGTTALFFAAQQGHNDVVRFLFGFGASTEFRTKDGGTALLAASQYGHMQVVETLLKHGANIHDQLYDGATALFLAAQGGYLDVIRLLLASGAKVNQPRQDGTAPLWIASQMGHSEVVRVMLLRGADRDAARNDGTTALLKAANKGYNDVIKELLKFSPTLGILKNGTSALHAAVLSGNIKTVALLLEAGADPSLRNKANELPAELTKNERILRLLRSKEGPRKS
# Chain of UniProt Q9NX38 (Q9NX38 whole entry, looked up): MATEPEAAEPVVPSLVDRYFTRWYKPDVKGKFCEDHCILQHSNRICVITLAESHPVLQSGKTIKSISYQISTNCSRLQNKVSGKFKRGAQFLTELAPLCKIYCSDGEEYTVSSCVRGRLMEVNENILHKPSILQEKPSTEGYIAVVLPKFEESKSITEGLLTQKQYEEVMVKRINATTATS
Target,log2 fold change [1],log2 fold change (volasertib),log2 fold change [2],log2 fold change (epoxomicin),log2 fold change [3],log2 fold change [4],log2 fold change [5],log2 fold change (rosiglitazone),log2 fold change [6],log2 fold change [7],log2 fold change (saracatinib),log2 fold change (sotrastaurin),log2 fold change (alvocidib),log2 fold change (Tubastatin A),log2 fold change [8],log2 fold change (defactinib),log2 fold change (rucaparib),log2 fold change [9],log2 fold change (encorafenib),log2 fold change [10]
ARFRP1 (UniProt Q13795),-0.038,-0.05,0.048,0.037,0.026,-0.23,0.012,-0.021,-0.021,0.071,0.108,-0.035,-0.008,-0.059,0.037,0.01,0.033,0.031,-0.027,-0.137
APAF1 (UniProt O14727),-0.123,-0.076,0.187,-0.045,-0.231,-0.009,0.037,,0.148,-0.088,-0.088,0,-0.026,,0.109,0.082,0.103,0.032,0.158,0.05
BCL9L (UniProt Q86UU0),0,0.036,0.044,0.038,0.04,-0.024,-0.003,0.088,-0.023,-0.019,-0.042,0.042,-0.012,0.053,-0.017,-0.014,0.026,-0.092,-0.033,0.069
ANK2 (UniProt Q01484),0.049,-0.071,-0.003,,-0.1,0.122,-0.018,0.03,-0.128,-0.223,0.24,0.05,-0.013,-0.122,0.05,-0.057,-0.019,-0.095,-0.106,-0.041
APH1A (UniProt Q96BI3),-0.023,0.031,0.004,,-0.019,0.026,0.19,-0.183,0.034,0.03,0.025,0.131,0.073,0.097,-0.047,-0.089,0.002,-0.01,0,-0.111
AARSD1 (UniProt Q9BTE6),-0.042,-0.227,-0.121,,-0.046,,,0.085,0.283,,0.008,,-0.15,,0.08,,0.014,0.165,-0.042,
BAD (UniProt Q92934),-0.043,0.038,0.085,-0.086,0.014,0.022,-0.125,0.059,-0.069,-0.006,0.021,0.273,0.005,,-0.032,0.03,0.032,-0.016,-0.047,-0.004
BRAP (UniProt Q7Z569),-0.092,-0.23,0.033,-0.093,-0.02,0.086,0.02,0.02,0.06,-0.158,-0.04,-0.198,-0.042,0.046,0.057,-0.087,0.076,-0.024,0.042,-0.064
AKT1 (UniProt P31749),0,-0.503,0.068,0.158,-0.119,-0.08,0.133,0.257,0.107,0.222,-0.163,-0.25,-0.043,0.111,0.317,-0.062,0.038,-0.24,-0.003,-0.025
BLVRB (UniProt P30043),0.008,0.046,0.012,0.161,0.023,-0.078,0.014,0.017,-0.049,0.127,0.101,-0.047,-0.083,-0.002,0.058,-0.045,0.043,0.061,-0.007,-0.003
ABITRAM (UniProt Q9NX38),0.033,-0.11,0.088,0.055,,0.137,0.051,0.139,-0.034,-0.093,0.035,-0.188,-0.107,-0.007,,-0.164,-0.041,-0.243,0.025,-0.049
AGAP3 isoform 4 (UniProt Q96P47),0.154,-0.038,0.105,0.034,0.019,,,0.162,,,,-0.233,-0.011,0.166,-0.033,,0.178,,-0.104,
ANKRD29 (UniProt Q8N6D5),-0.021,-0.27,-0.152,0,-0.137,-0.233,0.025,0.111,-0.039,-0.043,-0.089,-0.011,-0.016,0.27,-0.02,-0.04,-0.227,0.118,0,-0.038
ARHGAP4 isoform 2 (UniProt P98171),-0.044,-0.112,0.048,,-0.048,,0.036,0.293,0.757 (active),,-0.094,0.115,0.089,-0.172,-0.096,0.22,-0.062,-0.139,0.047,0.097
ACOX3 (UniProt O15254),-0.346,0.028,-0.069,-0.113,0.011,,-0.129,0.044,,,,-0.039,-0.097,-0.465 (active),-0.034,-0.063,-0.313,,-0.036,0.046
ANAPC2 (UniProt Q9UJX6),-0.071,-0.338 (active),0.023,-0.031,-0.027,-0.018,0.004,0.191,0.03,-0.001,-0.003,-0.084,-0.02,0.009,-0.011,-0.049,0.027,-0.063,0.124,0.006
ARMC8 (UniProt Q8IUR7),-0.055,-0.14,0.053,-0.008,-0.005,0.003,-0.007,-0.029,0.053,0.043,-0.05,-0.07,-0.049,0.009,0.016,-0.005,0.017,0.228,0.026,-0.031
